Assay outcomes deposited in PubChem BioAssay by National Center for Advancing Translational Sciences (NCATS).
A selection: hits, their analogues and other compounds. The true share with any hit is near 7.5%.
ELG1 genotox – qHTS screen for small molecules that induce genotoxicity in human embryonic kidney (HEK293T) cells expressing luciferase-tagged ELG1; HEK293T ELG1-luciferase reporter, luminescence, 16 h; Potency, µM (highest dose often 46 µM), inactives show at the top dose activity change, positive = activation, usual class: activators; 330,000 compounds, 1.3% hits; AID 504466, 2011; further: % of control where 0% means no effect; nearly all actives have a fitted effect of over 60% in size
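Luminescence read-out: rising ELG1-luciferase signal, reflecting elevated ELG1 protein under genetic stress, flags genotoxic compounds. Cells were treated for 16 hr at 37 °C before ONE-Glo detection.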
SMN2 splice up – qHTS Assay for Enhancers of SMN2 Splice Variant Expression. HEK293 SMN2-luciferase splicing reporter, luminescence, 30-36 h. Potency, µM (top dose mostly 46.1 µM), without a hit: at the top dose activity change, positive = activation, hits mostly activators. 210,000 compounds, 2.8% hits. AID 1458, 2008; further: % of control where 0% means no effect; nearly all actives have a fitted effect of over 55% in size
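HEK293 cells carry an SMN2 minigene-luciferase reporter in which exon 7 inclusion puts luciferase in frame. Cells were seeded at 2000 cells/well, attached for 10-12 hours, then exposed to compounds for 30-36 hours at 37C before ONE-Glo luminescence.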
FLuc counter – qHTS profiling assay for firefly luciferase inhibitor/activator using purifed enzyme and Km concentrations of substrates (counterscreen for miR-21 project). AID 588342, 2011. purified FLuc, Km substrates, luminescence inhibition. 360,000 compounds, 6.9% hits. Potency, µM (highest dose often 57.5 µM), inactives show at the highest dose activity change, negative = inhibition, most hits filed as inhibitors;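 further: plate controls were vehicle for no effect and reference inhibitor for full effect; nearly all actives have a fitted effect of over 55% in size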
Target sequence (P08659 whole entry, looked up): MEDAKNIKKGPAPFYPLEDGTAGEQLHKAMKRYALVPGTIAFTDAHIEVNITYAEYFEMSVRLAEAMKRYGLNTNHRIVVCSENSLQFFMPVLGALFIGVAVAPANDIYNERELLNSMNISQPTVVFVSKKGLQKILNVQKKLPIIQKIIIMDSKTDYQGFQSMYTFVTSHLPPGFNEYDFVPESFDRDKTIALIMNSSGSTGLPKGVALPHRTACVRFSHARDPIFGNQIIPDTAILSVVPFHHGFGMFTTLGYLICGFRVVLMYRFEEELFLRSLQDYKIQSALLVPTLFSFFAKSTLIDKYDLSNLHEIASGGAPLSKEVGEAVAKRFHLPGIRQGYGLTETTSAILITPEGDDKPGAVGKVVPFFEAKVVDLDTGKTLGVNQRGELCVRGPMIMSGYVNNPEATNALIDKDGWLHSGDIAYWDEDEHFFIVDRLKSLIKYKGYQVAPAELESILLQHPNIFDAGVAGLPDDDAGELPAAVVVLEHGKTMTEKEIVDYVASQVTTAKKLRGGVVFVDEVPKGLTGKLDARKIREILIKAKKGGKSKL
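Purified P. pyralis luciferase, 10 nM final, with Km-level 10 uM D-luciferin and 10 uM ATP in 50 mM Tris acetate pH 7.5, 10 mM Mg acetate, 0.01% Tween-20, 0.05% BSA; 6-point qHTS titration about 60 µM downward; luminescence read.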
Rab9 prom act – qHTS Assay for Rab9 Promoter Activators; Huh7 Rab9 promoter-luciferase reporter, luminescence, 24 h; Potency, µM (doses to about 9.22 µM), without a hit: at the top dose activation, negative = inhibition, actives largely listed as activators; 320,000 compounds, 2.8% hits; further: % of control where 0% means no effect; nearly all actives have a fitted effect of over 60% in size
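Using Huh7 cells stably transfected with Rab9 promoter–luciferase, compounds were incubated 24 h at 37 °C, 5% CO2; luciferase luminescence was read 10 min after reagent addition.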
NPC1 prom act – qHTS Assay for NPC1 Promoter Activators | Huh7 NPC1 promoter luciferase reporter, 24 h | 320,000 compounds, 2.4% hits | Potency, µM (top dose mostly 9.22 µM), without a hit: at the highest dose activation, most hits filed as activators | AID 485313, 2010; further: % of control where 0% means no effect; nearly all actives have a fitted effect of over 60% in size
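Compounds in DMSO were transferred onto Huh7 NPC1-luciferase reporter cells pre-incubated 2 h; after 24 h at 37 °C, Amplite reagent was dispensed and luminescence recorded 10 min later.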
Starred values were filed as active, the others as inactive; ? = inconclusive; . = no result shown; [ ] = remark or other dose. The call rests on the fitted dose curve; in most records, active means well fitted curve in the direction sought with a large enough effect; inconclusive means small, poorly fitted or top-dose-only effect, or another doubt; inactive means no such curve, though single readings can be large; an effect the other way counts as inactive or inconclusive. Potency means the concentration at half of the fitted maximal effect.

SMILES	ELG1 genotox	SMN2 splice up	FLuc counter	Rab9 prom act	NPC1 prom act
CC(C)CN1CCCC2(CCN(S(=O)(=O)c3ccccc3)CC2)C1	.	4.8%	.	.	.
O=C1CCn2nc(-c3ccc(Cl)cc3)cc2N1	?	12.6µM*	19µM*	?	?
COc1ccc(CC(=O)Nc2cccc(-c3cn4ccccc4n3)c2)cc1	-3.1%	24.7%	8.49µM*	23.1%	1.6%
CCOC(=O)COc1ccccc1/C=C1/NC(=O)NC1=O	-0.6%	-11.0%	5.8%	-0.8%	-1.3%
CN(CC(=O)Nc1cccc(F)c1)C(=O)c1cc(-c2ccccc2)nc2ccccc12	-5.2%	.	-14.0%	-6.0%	-1.8%
Cc1cccc(CSc2cccc3cccnc23)c1	?	4.1%	19µM*	24.2%	21.2%
CCOCC(=O)Nc1nc2ccc(C)cc2s1	?	10µM*	9.53µM*	1.78µM*	?
CCC(=O)Nc1cccc(NC(=O)c2ccc(C)cc2Cl)c1	3.7%	28.2%	19µM*	?	21.0%
CCOC(=O)c1cc2c(ccc3ccccc32)oc1=O	4.6%	.	?	-4.6%	-1.3%
CC(C)C1COC(c2cccc3ccccc23)=N1 (stereo not drawn)	20.6µM*	22.4µM*	2.13µM*	0.794µM*	3.16µM*
COc1ccccc1N1CCN(/N=C/c2ccc(C(=O)O)cc2)CC1	?	.	2.69µM*	0.708µM*	1µM*
O=C(NNC(=O)c1ccc(O)cc1O)c1ccc(Cl)cc1	?	14.0%	?	5.4%	13.8%
Cc1ccc(-c2nc(NC(=O)CSc3ncn[nH]3)ns2)cc1	6.1%	.	16.9µM*	16.3%	3.4%
COc1ccc(CN(CCN)C2CC(C)N(C)CC2C)cc1 (stereo not drawn)	1.9%	.	6.6%	0.1%	-3.9%
CCc1ccc(Nc2ncnc3nc[nH]c23)cc1	?	.	10.7µM*	2µM*	2.24µM*
Cn1c(Nn2cnnc2)nc2ccccc21	-1.3%	5.4%	1.0%	1.6%	0.5%
Nc1nc(C(=O)O)c(N=Nc2ccccc2)c(=O)[nH]1	.	-8.5%[9.22 µM]	.	.	.
Cc1ccc(C)c(CN2C(=O)C3(c4ccccc42)N(c2ccc(Cl)cc2)C(=O)CS3(=O)=O)c1 (stereo not drawn)	.	.	-6.9%	.	.
O=C(Cn1nc(Cc2cccnc2)c2ccccc2c1=O)Nc1ccc(F)c(Cl)c1	.	-12.1%	-4.0%	.	.
O=C1N=C2N(CCN3CCCCC3)c3ccccc3N2/C1=C\c1ccc([N+](=O)[O-])o1	?	-43.5%	-1.8%	-43.0%	-38.0%
CCN(C(=O)c1cc2c(=O)n3ccccc3nc2n1C)C1CCCCC1	16.1%	.	-15.0%	18.5%	26.8%
COc1cccc(NC(=O)C(C)C)c1	2.4%	.	-2.5%	-5.8%	-2.1%
CCCCn1c(=S)[nH]c2cc(S(=O)(=O)N3CCOCC3)ccc21	0.3%	.	.	.	.
COc1ccc2nc(NC(=O)CSc3nnc4n3C(C)(C)Cc3ccccc3-4)sc2c1	?	-5.6%	6.75µM*	8.0%	-3.6%
O=C(NC1CCCC1)c1cc(-c2ccc(Cl)cc2)on1	4.61µM*	.	2.69µM*	1.78µM*	1.41µM*
SMILES	ELG1 genotox	SMN2 splice up	FLuc counter	Rab9 prom act	NPC1 prom act
Cc1ccc2c(=O)cc(C(=O)Nc3sc4c(c3C(N)=O)CCCC4)oc2c1	.	10.0%	-1.1%	.	.
CCc1ccc(Nc2ncc3c(n2)CC(C)(C)CC3=O)cc1	?	.	15.1µM*	2.51µM*	3.16µM*
Cc1ccc(C)c(NC(=S)NCCN(C2CCCCC2)C2CCCC2)c1	-9.1%	-26.5%	-1.1%	-6.6%	2.9%
O=C(Nc1nc(-c2cccs2)cs1)C1=COCCO1	?	12.6µM*	12µM*	?	?
CCOC(CNC(=O)c1ccc2nc(N3CCC(C)CC3)sc2c1)OCC	?	-52.2%	16.9µM*	?	?
CC(=O)Nc1ccc(NC(=O)c2cc(-c3ccc(C)c(C)c3O)n[nH]2)cc1	-15.8%	.	5.36µM*	19.6%	10.0%
